Compound activity: PubChem, National Center for Advancing Translational Sciences (NCATS)
Hits are enriched below; roughly 3.8% of the tested compounds scored in any of these assays.
HT1080NT lethal = kills 2HG-producing HT-1080-NT fibrosarcoma cells; HT-1080-NT fibrosarcoma viability, CellTiter-Glo ATP luminescence, 48 h; Potency, µM (top dose mostly 46.1 µM), for the others: top-dose activity, negative = less viability, actives largely listed as cytotoxic; 1.6% of 360,000 active; AID 686970;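 note: NT is the 2HG producing partner of a matched IDH1 knockdown line; 0% = DMSO-treated cells and -100% = media-only wells without cells; nearly all actives have a fitted effect of over 55% in size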
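Toxicity toward the 2HG-producing NT line was scored as %Activity, normalised to DMSO and no-cell wells, from CellTiter-Glo luminescence after 48 hours' treatment.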
S2 tox = reduces viability in counter-screen for ATXN expression inhibitors | 0.49% of 400,000 active | S2 cells (HEK-293 line with an ATXN2-luciferase reporter) viability, CellTiter-Fluor protease fluorescence, 24 h | AID 651635 | Potency, µM (series often up to 56.7 µM), usual class: cytotoxic; note: nearly all actives have a fitted effect of over 40% in size
TGFb inhibitor = blocks TGF-b signaling. HepG2 CAGA-GFP TGF-b/SMAD3 reporter, GFP fluorescence, 18 h; TGF-beta stimulated, 500 pg/mL final. Potency, µM (doses to about 46.1 µM), inactives show top-dose activity, negative = inhibition, most hits filed as inhibitors. 1.2% of 410,000 active. AID 588855; note: % is set by controls: 0 for no effect and ±100 for the full control effect; nearly all actives have a fitted effect of over 65% in size
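Cell-based qHTS in HEPG2 carrying a CAGA-GFP Smad reporter; compounds added before 500 pg/mL final TGF-beta, 18 h incubation at 37 degrees C, GFP fluorescence quantified per cell by imaging cytometry.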
HT1080 IDH1KD tx = kills HT-1080 cells with IDH1 knockdown | HT-1080 IDH1 knockdown viability, ATP luminescence, 48 h | Potency, µM (series often up to 46.1 µM), for the others: top-dose activity, negative = toxicity, usual class: cytotoxic | 2% of 360,000 active;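 note: 0% = DMSO wells and -100% = cell-free medium wells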
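Cytotoxicity counter-line: IDH1KD HT-1080, 48 h, CellTiter-Glo. Curves classed by r2, magnitude and activity.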
HepG2 tox = counter-screen for TGF-b inhibitors: cytotoxicity in HepG2 cells; 0.76% of 410,000 active; Potency, µM (doses to about 46.1 µM), for inactives: at the top dose activity change, negative = cytotoxicity, usual class: cytotoxic; AID 588856; HepG2 CAGA-GFP viability, ATP luminescence, 18 h
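HepG2 CAGA-GFP cells (1000/well, DMEM with 1% FBS) received compound, then TGF-beta at 500 pg/mL final, and were incubated 18 hours at 37 degrees C. Viability was read by CellTiter-Glo luminescence. Media-only wells were set as complete cell-killing and DMSO as no toxicity.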
ATXN2 expr inh = inhibitors of ATXN2 expression | Potency, µM (doses to about 57 µM), for inactives: top-dose activity change, negative = inhibition, most hits filed as inhibitors | HEK-293 ATXN2-luciferase reporter, luminescence, 24 h | 0.72% of 360,000 active; note: % is set by controls: 0 for no effect and ±100 for the full control effect; nearly all actives have a fitted effect of over 55% in size
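qHTS (up to 57 uM final) was run with 24 h compound exposure of reporter cells at 37 °C. Each well was multiplexed: SteadyGlo luminescence measured ATXN2-luciferase expression after a fluorogenic Gly-Phe-AFC viability readout (25 uM final).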
Starred values were filed as active, the others as inactive; i = inactive; ? = inconclusive; . = not tested or not shown; [ ] = another dose, or the depositor's remark. Calls come from the whole dose curve; as a rule, active = well fitted curve in the direction sought with a large enough effect; inconclusive = small, poorly fitted or top-dose-only effect, or another doubt; inactive = no such curve, though single readings can be large; an effect the other way counts as inactive or inconclusive. Potency is the fitted concentration of half-maximal effect.

SMILES | HT1080NT lethal | S2 tox | TGFb inhibitor | HT1080 IDH1KD tx | HepG2 tox | ATXN2 expr inh
CCN1/C(=C/c2sc(-c3ccccc3C)c[n+]2C)Sc2ccccc21 | 2.1µM* | . | 2.5µM* | 2.1µM* | -31% | ?
Clc1nc(NCc2ccco2)c2ccccc2n1 | . | . | 1% | . | -14% | .
O=c1oc2ccccc2c(O)c1/C=C1\C=Nc2ccccc21 | ? | i | 0% | 26µM* | -82% | -10%
CN(C)CCCNc1nc2cc(-c3cnn(Cc4ccccc4)c3)sc2c(=O)n1C | 9.2µM* | i | 21% | 23µM* | -17% | 0%
COc1cc(C)ccc1OCCSc1nc2ccc(NC(=O)c3cccs3)cc2s1 | . | i | -6% | . | -13% | -16%
CC(C)c1nnc(NC(=O)CCS(=O)(=O)c2nc(-c3cccs3)cc(C(F)(F)F)n2)s1 | ? | ? | 14µM* | ? | -95% | -7%
O=[N+]([O-])c1cccc(N/N=C/c2cc([N+](=O)[O-])ccc2O)c1 | 23µM* | i | -3% | 15µM* | 1% | 45%[11.3 µM]
O=C(/C=C/c1ccccc1)Oc1cccc2cccnc12 | 11% | i | 4µM* | 3% | 4µM* | .
Cc1ccc(-c2nc(NC(=O)c3nn(C)cc3[N+](=O)[O-])sc2C)cc1 | 5.8µM* | ? | ? | 12µM* | -125% | ?
COc1ccc(-n2nc(C(=O)NCc3ccco3)c3c4ccccc4n(C)c3c2=O)cc1 | -25% | i | 0% | -5% | 1% | .
COc1ccc(C(=O)Nc2ncc3c(n2)CC(C)CC3=O)cc1 (stereo not drawn) | 10% | i | -1% | 1% | -16% | 16%
COc1cc(Cl)c(C)cc1NC(=O)C1CCCN(c2ncnc3onc(-c4ccc(F)cc4)c23)C1 (stereo not drawn) | . | i | ? | . | -6% | 2%
O=C(Nc1nc2n(n1)C(c1ccc(Cl)cc1)CC(c1ccc(Cl)cc1)N2)c1ccco1 (stereo not drawn) | 23µM* | i | ? | 23µM* | -42% | -13%
CC(C)(C)NC(=O)C(c1ccncc1)N(Cc1ccco1)C(=O)c1ccc(-c2ccccc2)[nH]1 (stereo not drawn) | 18µM* | i | -7% | 18µM* | -12% | 29%
c1ccc(C[n+]2cccc3c4ccccc4ccc32)cc1 | ? | i | ? | ? | -35% | ?
COc1ccc(C(=O)Oc2c(CN3CCOCC3)cc(Cl)c3cccnc23)cc1 | 21µM* | ? | 10µM* | ? | 7.9µM* | ?
O=S(=O)(c1ccc(S(=O)(=O)N2CCCC2)cc1)N1CCCCCC1 | 3% | i | 1% | 4% | -24% | 5%
CCCCn1c(N)c(N(CC(C)C)C(=O)c2ccc(-c3ccc([N+](=O)[O-])cc3)o2)c(=O)[nH]c1=O | 4% | i | ? | -3% | -13% | 4%
O=C(NCc1ccccc1)c1cccc2c(-c3ccc(F)c(F)c3)coc12 | ? | i | ? | ? | -19% | 8%
Cc1ccccc1Nc1c([N+](=O)[O-])cncc1[N+](=O)[O-] | -2% | i | ? | 8% | -27% | -11%
Cc1ccc(NC(=S)NNC(=S)Nc2cccc(C(F)(F)F)c2)cc1 | -14% | i | -9% | ? | -24% | 1%
CCN(CC)c1ccc(N=Nc2nn(C)c(C)c2[N+](=O)[O-])cc1 | -24% | 13µM* | 3% | -18% | -6% | 0%
Cc1cccc(C(=O)CC(=O)c2cc(Cl)ccc2O)c1 | ? | i | ? | ? | -92% | ?
C=C1NN(C(C)C(=O)O)C(=O)N1c1ccc(OCc2ccccc2)cc1 (stereo not drawn) | . | . | -5% | . | -3% | .
COc1ccc(OC)c(-c2nn(-c3ccccc3)cc2C(=O)N2CCc3ccccc3C2)c1 | -18% | ? | -13% | ? | 1% | 9%
SMILES | HT1080NT lethal | S2 tox | TGFb inhibitor | HT1080 IDH1KD tx | HepG2 tox | ATXN2 expr inh
C=C1[C@@H](O)[C@@H]2O[C@]3(CC[C@H](/C=C/[C@@H](C)[C@@H]4CC(C)=CC5(O[C@H](C[C@@](C)(O)C(=O)OC)CC[C@H]5O)O4)O3)CC[C@H]2O[C@@H]1[C@@H](O)C[C@H](C)[C@H]1OC2(CCCCO2)CC[C@H]1C (stereo partly drawn) | 0.65µM* | ? | 0.89µM* | 1.2µM* | -26% | ?
O=C(Nc1ccc2c(c1)OCO2)c1cc(-c2ccncc2)nc2ccccc12 | 18µM* | i | ? | 18µM* | 3% | -12%
Cc1ccc(S(=O)(=O)c2cc3cc(Br)ccc3oc2=O)cc1 | 2% | . | -10% | -1% | -10% | ?
O=C(NC1CCN(Cc2ccccc2)CC1)c1ccc2c(c1)[nH]c(=O)n2Cc1ccc(F)cc1 | 15µM* | i | ? | -13% | -2% | -27%
O=C(CCl)N(CCCNC(=O)C(F)(F)F)c1ccc([N+](=O)[O-])cc1 | 21µM* | ? | ? | 7.3µM* | 16µM* | -23%
COc1ccc(C2CC(=O)N(Cc3cccc(F)c3)c3ccccc3S2)cc1 (stereo not drawn) | . | ? | ? | . | -32% | ?
N#C/C(=N\Nc1cccc(Cl)c1)C(=O)c1ccccc1 | ? | ? | ? | 23µM* | -32% | -35%
CC1CCN(CCCNC(=O)c2cc3c(Cl)nc4ccccc4c3s2)CC1 | ? | . | ? | -2% | -94% | .
O=C(Nc1ccc2c(c1)CCCN2C(=O)c1cccs1)c1cccc(C(F)(F)F)c1 | . | 35µM* | -7% | . | -10% | ?
Clc1ccc(OCCOCCOc2cccc3cccnc23)c(Br)c1 | ? | i | ? | ? | 16µM* | -13%
COc1ccc(C(=O)Nc2cccc(-c3ccc4nncn4n3)c2)cc1 | -9% | i | 5% | ? | 1% | -3%
OCCNc1nc(Nc2cccc(O)c2)nc2ccccc12 | -11% | i | ? | 0% | -2% | -38%
COc1ccc(-c2nc3cc(NC(=O)c4ccc(C)cc4)ccc3o2)cc1Cl | . | i | 9% | . | -7% | -19%
CCOC(=O)c1cc(OCc2csc(-c3ccccc3)n2)cc(C(=O)OCC)c1 | . | . | 3% | . | -4% | .
CCN1/C(=C/C=C/C=C/C=C/c2sc3ccccc3[n+]2CC)Sc2ccccc21 | -17% | ? | ? | -16% | -16% | ?
CCOc1cccc(C(=O)N(Cc2ccc(C)o2)C2CCS(=O)(=O)C2)c1 (stereo not drawn) | . | . | . | . | -6% | .
